Reference: PubChem BioAssay (NCI)
This is part of a sample that, as a whole, favours compounds with a hit. Of some 83,000 tested, about 20% had one in any assay.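 96-well plates, one dose, 48 hours. Percent growth reported; active if below 10.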 Values without a mark were called inactive. Calls of active or inactive are those of the source.

Each compound was assayed on HCT-15 colon (assay: NCI-60 one-dose screen, 48 h (100 = growth as untreated, 0 = no growth, -100 = all killed)). Settings: 10 µM unless noted.
For `N#Cc1c(-c2ccc(F)cc2)nc(SCc2ccc(F)cc2)nc1N1CCNCC1`, the growth was -42.8% (active).
For `N#Cc1c(-c2ccc(F)cc2)nc(SCc2ccccc2)nc1N1CCNCC1`, the growth was -87.9% (active).
`CS(=O)(=O)c1ccc(-n2nc(C(=O)NCc3ccccc3)cc2-c2ccc(Cl)cc2)cc1` gave a growth of 66.3%.
`Cc1cccc(C)c1Nc1nnc(-c2c[nH]c3ccccc23)o1` gave a growth of 97.6%.
Work on `COc1ccc(/C=C/C(=O)c2ccc(S(=O)(=O)NCCNc3nc(N(C)C)nc(N4CCOCC4)n3)cc2)cc1` yielded a growth of 59.3%.
`COc1ccc(NC(=O)Cn2c(/C=C/c3cccc(Br)c3)nc3ccccc3c2=O)cc1` was tested, and the growth was 70.9%.
In the case of `O=C1CCC(N2C(=O)c3cccc(NCCCCCC(=O)N4CCN(c5ccc6nc7c(nc6c5C(F)(F)F)C(=O)c5ncccc5C7=O)CC4)c3C2=O)C(=O)N1` (stereo not given), the growth is reported as -69.5% (active).
With `O=C(CSc1nnc(-c2ccc(-c3nc4ccc(Cl)cc4[nH]3)cc2)o1)Nc1ccccc1` the growth was 25.2%.
`CC(C)(C)OC(=O)N1CCC2(CC1)Oc1ccccc1[C@H]1CC(c3ccc(Br)cc3)=NN12` was tested, and the growth was 59.1%.
In the case of `NS(=O)(=O)c1ccc(N2N=C(c3ccc(NC(=O)Nc4ccccc4)cc3)CC2c2ccc(Br)cc2)cc1` (stereo not given), the growth is reported as -89.1% (active).
`CC1=C(C(=O)OCc2ccccc2)C(c2ccc(N(C)C)cc2)n2c(nc3ccccc32)N1` (stereo not given) gave a growth of 71.4%.
`Cc1ccc(O)cc1Nc1nc(SCCN2CCOCC2)nc2c1cnn2CC(Cl)c1ccc(Br)cc1` (stereo not given) was tested, and the growth was 0.154% (active).
With `C/C(=N/O)c1ccc(NC(=O)CSc2nnc(-c3ccc(-c4nc5ccc(Cl)cc5[nH]4)cc3)o2)cc1` the growth was 78.1%.
`CCCCNc1ccc2c3c(cccc13)C(=O)N(NCC(O)COc1ccc3c(C)cc(=O)oc3c1)C2=O` (stereo not given) gave a growth of 77.3%.
With `COc1ccc2[nH]c(=O)cc(-n3ncc(C(=O)/C=C/c4cc(OC)c(OC)c(OC)c4)c3C)c2c1` the growth was -27.1% (active).
`COc1ccc(-c2cc(-c3cc(OC)c(OC)c(OC)c3)[nH]c(=O)c2C#N)cc1` showed a growth of 81%.
For `COc1ccc2[nH]c(O)c(N=Nc3nc(-c4ccc(Br)cc4)cs3)c2c1`, the growth was 2.5% (active).
`COc1ccc2[nH]cc(-c3cc(N)n4nc(-c5c[nH]c6ccccc56)cc4n3)c2c1` was tested, and the growth was -79.2% (active).
For `Nc1cc(-c2c[nH]c3ccc(F)cc23)nc2cc(-c3c[nH]c4ccccc34)nn12`, the growth was -61.2% (active).
`COC(=O)c1cccc(Oc2ccc(NC(=O)Nc3cc(C(F)(F)F)ccc3F)cc2)c1` gave a growth of 62%.
With `N#C/C(=C1/C(=O)Nc2ccccc21)c1nnc(NC(=O)c2ccc(-n3c(=O)[nH]c4ccccc4c3=O)cc2)s1` the growth was 14.8%.
`Cc1ccc(N=Nc2c(N)nn3c(-c4cc5cc(Br)ccc5oc4=O)ccnc23)cc1` was tested, and the growth was 79.2%.
With `Cc1ccc(C2CC(c3ccc(NC(=O)Nc4ccccc4)cc3)=NN2c2ccc(S(C)(=O)=O)cc2)cc1` (stereo not given) the growth was -84.4% (active).
For `O=C(NN1C(=O)/C(=C/C=C/c2ccc([N+](=O)[O-])o2)SC1=S)c1ccc(O)cc1`, the growth was -73% (active).
In the case of `COc1cc(CNC(=O)C[C@H](C)CCC=C(C)C)ccc1OCc1cn(-c2ccccc2F)nn1`, the growth is reported as 82.8%.
Work on `OC(c1ccccc1)(c1ccccc1)C1CCN(c2ccc3nnc(Cl)n3n2)CC1` yielded a growth of 18.1%.
In the case of `Cc1nc2sccn2c1-c1nnc(SCC(C)C)o1`, the growth is reported as 77.2%.
`N#Cc1ccc(C(=O)CSc2nc3c(c(Nc4ccc(S(N)(=O)=O)cc4)n2)CCC3)cc1` gave a growth of 49.9%.
`Cc1cccc(/C=C/c2ccc(NC(=S)NCCCCN(C)C)cc2)c1` was tested, and the growth was -99.4% (active).
With `O=C(N/N=C/c1ccoc1)c1[nH]c2ccc(Br)cc2c1-c1ccccc1` the growth was -100% (active).
`O=C(CSc1nc2sc3c(c2c(=O)n1-c1ccc(Cl)cc1)CCCC3)NNC(=O)c1ccc(F)cc1` showed a growth of 91.8%.
With `C=CCSc1nnc(-c2ccc(-c3nc4ccc(Cl)cc4[nH]3)cc2)o1` the growth was 28%.
With `O=C(N/N=C/c1ccc(Cl)cc1)c1ccc(OCc2nc3ccc(Cl)cc3[nH]2)cc1` the growth was -47.1% (active).
In the case of `Cc1cccc(NCC(=O)N2CCN(c3ncnc4c3cnn4-c3ccccc3)CC2)c1`, the growth is reported as 72.9%.
With `CN(C)c1nc(NCCNS(=O)(=O)c2ccc(C(=O)/C=C/c3ccc(Cl)cc3)cc2)nc(N2CCOCC2)n1` the growth was -53% (active).
